Shiga inhibitor – A qHTS for Small Molecule Inhibitors of Shiga Toxin | AID 2315, 2010 | inhibition, % at 38.7 µM | Vero cells, Shiga toxin protein synthesis inhibition reporter | actives 9.2% (n = 290,000); in the data active = inhibition mostly above about 28%, no sharp cut-off; inactive = mostly below about 43%; also: 0% is about no effect
CHX counter – Cycloheximide Counterscreen for Small Molecule Inhibitors of Shiga Toxin; cell reporter, cycloheximide protein synthesis inhibition counterscreen; max response, %; actives 12% (n = 300,000); in the data active = max response mostly above about 13%, no sharp cut-off; inactive = mostly below about 14%; also: read at 38.3 µM for the half of the compounds with a filed dose; 0% is about no effect
Marburg entry inh – qHTS for inhibitors of binding or entry into cells for Marburg Virus | Marburg virus pseudotyped entry inhibition, cell reporter | Potency, µM (titrated, usually from 37.8 µM), for inactives: top-dose activity change, negative = inhibition, hits mostly inhibitors | actives 1.8% (n = 300,000) | AID 540276, 2011; calls by dose curve; tested in HEK293 cells; also: potency is read from the fitted curve at half-maximal effect; % is scaled to controls: 0 for no effect and ±100 for the full control effect
LASV entry inh – qHTS for Inhibitors of binding or entry into cells for Lassa Virus | Lassa virus pseudotype entry inhibition, cell reporter | Potency, µM (top dose mostly 37.9 µM), for the others: at the highest dose activity change, negative = inhibition, hits mostly inhibitors | actives 1.2% (n = 300,000) | AID 540256, 2011; calls by dose curve; tested in HEK293 cells; also: potency is read from the fitted curve at half-maximal effect; % is scaled to controls: 0 for no effect and ±100 for the full control effect; nearly all actives have a fitted effect of over 50% in size
AMA1 RON2 block – qHTS for Inhibitors of AMA1-RON; Towards Development of Antimalarial Drug Lead: Primary Screen; Plasmodium falciparum AMA1 (3D7) - RON2 peptide interaction; AlphaScreen AMA1-biotinylated RON2 peptide binding; Potency, µM (titrated, usually from 58.2 µM), for the others: at the top dose activity change, negative = inhibition, most hits filed as inhibitors; actives 0.2% (n = 360,000); active = well fitted inhibition curve with a large enough effect; inconclusive = small, poorly fitted or top-dose-only effect; inactive = no such curve, though single readings can be large or run the other way;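 also: potency is read from the fitted curve at half-maximal effect; 0% = vehicle wells and -100% = peptide control; nearly all actives have a fitted effect of over 45% in size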
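AMA1 (3D7) with his tag at 25 nM final met compounds first, then biotinylated RON2 peptide at 25 nM; detection used donor plus acceptor beads, 10 µg/mL apiece, read by AlphaScreen after 30 min at room temperature.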
The depositor's hits bear a star; i = inactive; ? = inconclusive; . = not tested or not shown; [ ] = dose if it differs, or a comment. Only a selection was taken, and hits are over-represented in it overall.

SMILES | Shiga inhibitor | CHX counter | Marburg entry inh | LASV entry inh | AMA1 RON2 block
CN(C)c1cccc(C(=O)OCc2cc(=O)oc3cc(O)ccc23)c1 | 49 | 16* | ? | ? | -28%
CCOc1ccc2nc(NC(=O)c3cccn(Cc4ccccc4Cl)c3=O)sc2c1 | . | . | . | 1%[46.1 µM] | .
Cc1cccc(NC(=O)c2nc[nH]c2C(=O)N2CCN(c3ccccc3)CC2)c1 | . | . | . | . | 19%
Cc1cccc(-c2cccc(NC(=O)C3CCCN(C(=O)c4csc(C)n4)C3)c2)c1 (stereo not given) | 46* | 17* | . | . | -8%
CCOC(=O)c1csc(NC(=O)CN2CCN(C)CC2)n1 | 5 | -2 | . | . | 13%
Cc1ccc(C(=O)Cn2nnc(-c3cccs3)n2)cc1 | 79* | 32* | . | . | 1%
O=C(CCc1ccccc1)Nc1nnc(-c2ccc3c(c2)OCCO3)o1 | 47 | 18 | 13% | ? | 83%
CCOC(=O)N/N=C\c1ccc([N+](=O)[O-])s1 | 42 | 10 | ? | -16% | 2%
Cc1cc(Cl)c2oc(C(=O)NCCN3CCCCC3CO)c(C)c2c1 (stereo not given) | 27 | 15* | -8% | -2% | 23%
COc1ccc(OC)c(NC(=O)NCCc2cccc(Cl)c2)c1 | 7 | 4 | ? | 9%[46.1 µM] | ?
Cc1cccc(OCc2nc(C#N)c(NCc3ccc4c(c3)OCO4)o2)c1 | 56 | 42* | -21% | 4% | -9%
NC(=O)N/N=C/c1cn(-c2ccccc2)nc1-c1cccnc1 | 9 | 14 | . | . | -5%
Cc1ccc(OCC(=O)N2CCCCCCC2)cc1C | 29* | 21* | ? | 4%[46.1 µM] | 23%
CCSc1nnc(-c2ccncc2)o1 | 17 | 4 | 14% | 3% | -1%
Cc1cc2ccccc2n1CCNC(=O)c1ccc(Br)o1 | 28* | 19* | . | . | ?
O=C(NCc1ccccc1)c1cc(-c2ccco2)on1 | 65* | 34* | 9% | -12% | -3%
Cc1cc(-c2nc3ncccc3o2)ccc1NC(=O)c1ccc(Cl)cc1 | . | . | 4%[46.1 µM] | -1%[46.1 µM] | .
Cc1cc(C)n(-c2nnc3n2N=C(c2c[nH]c4ccccc24)CS3)n1 | -2 | 0 | ? | ? | -4%
CC(=O)Nc1cccc(-c2nc3ccccc3o2)c1 | 40* | 28* | . | . | -3%
COc1ccccc1N(CC(O)Cn1c2ccccc2c2ccccc21)S(=O)(=O)c1ccccc1 (stereo not given) | 14 | 4 | ? | 26µM* | -15%
COc1ccc2c(c1)[nH]c1c(=O)n(Cc3ccccn3)cnc12 | 3 | 11 | 4% | ? | -1%
COc1ccc(-c2cc(C(=O)Nc3cc(Br)ccc3O)no2)cc1 | 41 | 23* | -14% | 3% | -5%
COCCN(C(=O)CCl)C(C(=O)NC1CCCCC1)c1ccccc1C (stereo not given) | 2 | 2 | 8.9µM* | ? | 8%
COC(=O)c1ccc(NC(=O)Nc2ccc([N+](=O)[O-])cc2)cc1 | -7 | 0 | . | . | -3%
CCN(CC)S(=O)(=O)c1ccc(C(=O)NCCSc2c(-c3ccc(F)cc3)[nH]c3ccccc23)cc1 | . | . | ? | -29%[46.1 µM] | .
SMILES | Shiga inhibitor | CHX counter | Marburg entry inh | LASV entry inh | AMA1 RON2 block
COc1cccc(C(=O)Nc2cc3c(cc2Cl)OCCCO3)c1 | 84* | 76* | ? | -30% | 0%
O=C(O)C1CCCN1c1ncnc2c1oc1ccccc12 (stereo not given) | 49* | 43* | 0% | 7% | -8%
N#C/C(=C\c1ccc(OCc2ccc(Br)cc2)cc1)C(=O)Nc1cccc(C(=O)O)c1 | 95* | 23* | ? | ? | 1%
CCc1nc2ccc(C(=O)N(C)C(C)C)cn2c1N(CC)Cc1cccc(Br)c1 | . | . | . | . | 27%
COc1ccccc1OCC(=O)Nc1ccc2c(c1)OCCO2 | 78* | 30* | 26%[46.1 µM] | ? | -12%
COc1ccc(C2C=C(c3ccccc3)Nc3nnnn32)cc1 (stereo not given) | 53* | 21* | 18% | ? | -6%
COc1ccc2nc(SCC(=O)N3CCCCCC3)c(C#N)cc2c1 | 87* | 15* | 17% | -3% | 28%
CCN(CC)S(=O)(=O)c1cccc(-c2nnc(SCCCC(=O)c3ccccc3)o2)c1 | 17 | 11 | ? | ? | 17%
O=C1c2ccccc2C(=O)N1CCOc1ccccc1Cl | -18 | -3 | . | . | 22%
O=c1cc(-c2cccc(F)c2)[nH]c2cc(Cl)ccc12 | i | -4 | . | . | .
Cc1cc(Cl)c2oc(C(=O)NCCC3CCCCO3)c(C)c2c1 (stereo not given) | 87* | 22 | ? | ? | 4%
